According to PubChem BioAssay (NCATS):
“And” between values parts separate entries of the source, which are not always exact repeats. Equal entries are not always repeated. Records with an inconclusive call do not appear. Entries that show only a call come without a potency. The source made the active and inactive calls. Unless noted, the call rests on the fitted dose curve; in most records, active means well fitted cell-killing curve with a large enough effect; inconclusive means small, poorly fitted or top-dose-only effect; inactive means flat fitted curve, though single readings scatter.

Legend:
[1] = Cell Viability - LYMP2-008 (AID 980); further: nearly all actives have a fitted effect of over 60% in size
Summary of the method: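 Cells seeded at 2500/well and rested 5 hr at 37 C; compounds added over a concentration range and incubated 24 hr at 37 C; CellTiter-Glo added, 30 min at room temperature; luminescence read and AC50 fitted with Hill model.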

[2] = Cell Viability - LYMP2-010 (AID 981);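 further: cells exposed to compound for 24 hours at 37 °C; nearly all actives have a fitted effect of over 55% in size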
Summary of the method: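 Steps: seed 2500 LYMP2-010 cells per well; incubate 5 hr at 37 C; add compound; incubate 24 hr at 37 C; add CellTiter-Glo, wait 30 min at room temperature; read luminescence. Concentration-response fitted to Hill equation for AC50.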

[3] = Cell Viability - LYMP2-012 (AID 982);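 further: cellular ATP by luciferase luminescence where a drop means cytotoxicity; cells exposed to compound for one day before reading; nearly all actives have a fitted effect of over 55% in size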
[4] = Cell Viability - LYMP2-016 (AID 984);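 further: cells exposed to compound for 24 hours at 37 °C; nearly all actives have a fitted effect of over 55% in size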
Summary of the method: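 Human lymphoblastoid LYMP2-016 cells, 2500 per well, treated with compounds for 24 h at 37 C. Viability read as intracellular ATP by CellTiter-Glo luminescence after 30 min at room temperature; AC50 from Hill fits of concentration-response.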

[5] = Cell Viability - LYMP2-018 (AID 985);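 further: compound exposure lasted 24 hr at 37 °C; nearly all actives have a fitted effect of over 50% in size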
Summary of the method: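 Seed 2500 lymphoblastoid cells per well, incubate 5 hr at 37 C, add compound and incubate 24 hr at 37 C, add CellTiter-Glo, wait 30 min at room temperature, then read luminescence.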

[6] = Cell Viability - LYMP2-020 (AID 986); further: series mostly up to about 92 µM; nearly all actives have a fitted effect of over 55% in size
Summary of the method: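 Seed 2500 cells per well and incubate 5 hr at 37 C. Add compounds at a concentration series and incubate 24 hr at 37 C. Add CellTiter-Glo, wait 30 min at RT, read luminescence, and fit a Hill curve for AC50.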

[7] = Cell Viability - LYMP2-022 (AID 987); further: nearly all actives have a fitted effect of over 55% in size
Summary of the method: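 Cells were seeded at 2500 per well, rested 5 hr at 37 C, and treated with titrated compounds for 24 hr at 37 C. Cellular ATP was then quantified by luciferase luminescence, and AC50 values were derived from Hill-modelled concentration-response curves.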

[8] = Cell Viability - LYMP2-024 (AID 988); further: nearly all actives have a fitted effect of over 60% in size
Summary of the method: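 qHTS cytotoxicity, human lymphoblastoid line, complete medium; 24 h cpd treatment, 37 C; CellTiter-Glo ATP luminescence readout; tetraoctylammonium bromide positive control; AC50 via Hill fit.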

[9] = Cell Viability - LYMP2-026 (AID 989); further: nearly all actives have a fitted effect of over 50% in size
Summary of the method: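 Cells are seeded at 2500 per well and held 5 hr at 37 C. Compounds are added in concentration series for 24 hr, then CellTiter-Glo reagent is applied and luminescence read.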

[10] = Cell Viability - LYMP1-002 - Assay at 24 hr (AID 993)
Summary of the method: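 Acute toxicity is measured as concentration-dependent loss of cellular ATP in a human lymphoblastoid line (Coriell LYMP1-002) after 24 h treatment in complete medium. ATP is quantified by luciferase luminescence and AC50 derived by Hill modelling.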

[11] = Cell Viability - LYMP1-002 - Assay at 40 hr (AID 994); further: nearly all actives have a fitted effect of over 60% in size
Summary of the method: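 Cells are plated at 2500 per well and rested 5 hr at 37 C. Compounds are added and incubated 40 hr at 37 C. CellTiter-Glo reagent is added for 30 min at room temperature before luminescence is read.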

[12] = qHTS Assay for Identification of Small Molecule Inducers of Hypoxia Response (AID 2120; active means well fitted curve in the direction sought with a large enough effect in the signal ratio, with a control signal flat, not every such curve was filed as active; the % refers to the signal ratio)
Summary of the method: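 Cell-based qHTS for reporter induction: hypoxia response element controlled beta-lactamase in ME-180 cells. Compounds incubated 17 h at 37 degrees C; activity from blue/green (460/530 nm) ratio, inducers ranked by AC50.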

[13] = molecular target: Estrogen receptor (Homo sapiens) (UniProt P03372); assay: qHTS assay for small molecule antagonists of estrogen receptor alpha signaling (AID 588513; active means well fitted curve in the direction sought with a large enough effect in the signal ratio, with a control signal flat, not every such curve was filed as active; the % refers to the signal ratio)
Summary of the method: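 ER-alpha-UAS-bla GripTite HEK 293 cells in 2% charcoal/dextran-treated FBS medium; compounds titrated (1:2, duplicate), then stimulated with 0.5 nM 17-beta-estradiol for 18 h at 37C. CCF4 beta-lactamase fluorescence; Hill-fit IC50 and efficacy.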

[14] = molecular target: Estrogen receptor (Homo sapiens) (UniProt P03372); assay: qHTS assay for small molecule agonists of estrogen receptor alpha signaling (AID 588514; calls by dose curve; further: nearly all actives have a fitted effect of over 70% in size)
Summary of the method: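 Efficacy is expressed against 20 nM 17-beta-estradiol (100%) and DMSO basal (0%); EC50 from Hill equation. Assay: beta-lactamase reporter in ER-alpha-UAS-bla HEK 293 cells, 18 h compound incubation, CCF4 detection.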

[15] = molecular target: Bile acid receptor (Homo sapiens) (UniProt Q96RI1); assay: qHTS assay for small molecule antagonists of farnesoid X receptor signaling (AID 588526; calls by dose curve)
Summary of the method: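 Antagonist mode: titrated compounds tested against chenodeoxycholic acid stimulation (normalized to 50 uM CDCA and DMSO) in GeneBLAzer HEK293T cells for 16 h. Beta-lactamase read by CCF4 fluorescence; IC50 from Hill fits.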

[16] = molecular target: Bile acid receptor (Homo sapiens) (UniProt Q96RI1); assay: qHTS assay for small molecule agonists of farnesoid X receptor signaling (AID 588527; calls by dose curve; further: series mostly up to about 77 µM); settings: HEK293T FXR-UAS-bla, beta-lactamase ratio, 16 h; stronger effect = higher value
Summary of the method: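 Quantitative HTS used FXR-UAS-bla HEK293T cells with 16 h compound incubation at 37 C. EC50 values came from concentration-response curves normalized to chenodeoxycholic acid.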

[17] = molecular target: Peroxisome proliferator-activated receptor delta (Homo sapiens) (UniProt Q03181); assay: qHTS assay for small molecule agonists of peroxisome proliferator-activated receptor delta signaling (AID 588534; calls by dose curve)
Summary of the method: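 Agonist-mode qHTS; reporter cells, 5 hrs 37 C pre-incubation; compound titration, 18 hrs 37 C; CCF4 dye, 2 hrs RT; fluorescence read. EC50/efficacy via Hill fit.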

[18] = qHTS assay for small molecule antagonists of peroxisome proliferator-activated receptor delta signaling (AID 588535); settings: HEK293T PPARd-UAS-bla, beta-lactamase FRET ratio, 18 h; 460 nm channel;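 further: cells co-treated with a PPAR-delta agonist as stimulator during compound exposure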
Summary of the method: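 Fluorescence from CCF4-loaded GeneBLAzer PPAR-delta-UAS-bla HEK293T cells (2 hrs RT loading) quantified reporter inhibition after an 18 hr, 37 C compound exposure across a titration.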

[19] = molecular target: Peroxisome proliferator-activated receptor gamma (Homo sapiens) (UniProt P37231); assay: qHTS assay for small molecule agonists of peroxisome proliferator-activated receptor gamma signaling (AID 588536; active means well fitted curve in the direction sought with a large enough effect in the signal ratio, with a control signal flat, not every such curve was filed as active; the % refers to the signal ratio)
Summary of the method: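 Using GeneBLAzer HEK293 cells, response was quantified by CCF4 fluorescence and normalized between basal DMSO (0%) and rosiglitazone 2 uM (100%); curves yielded half-maximal stimulation concentration and efficacy.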

[20] = qHTS assay for small molecule agonists of retinoid X receptor alpha signaling (AID 588544; calls by dose curve); settings: HEK293T RXRa-UAS-bla, beta-lactamase reporter, 18 h; 530 nm emission
[21] = molecular target: Retinoic acid receptor RXR-alpha (Homo sapiens) (UniProt P19793); assay: as above
[22] = molecular target: Thyroid hormone receptor beta (Homo sapiens) (UniProt P10828); assay: qHTS assay for small molecule agonists of thyroid hormone receptor beta signaling (AID 588545; calls by dose curve)
Summary of the method: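 Agonist activity was read as beta-lactamase CCF4 fluorescence (405 ex, 460/530 em), scaled between DMSO (0%) and 10 nM T3 (100%), then Hill-fitted for EC50 and efficacy. HEK 293 TR-UAS-bla cells in 2% charcoal/dextran FBS medium were exposed 18 h at 37 C.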

[23] = qHTS assay for small molecule antagonists of retinoid X receptor alpha signaling (AID 588546); settings: HEK293T RXRa-UAS-bla, beta-lactamase ratio, antagonist mode; measured here: W530 green channel, cytotoxicity proxy;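 further: cells stimulated with 9-cis-retinoic acid as agonist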
Summary of the method: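 Beta-lactamase reporter inhibition, read as CCF4 fluorescence ratio (ex 405, em 460/530 nm) after 2 h at RT. HEK293T UAS-bla cells, 2500/well, were stimulated with 9-cis-RA at 500 or 100 nM final alongside test compound for 18 h at 37 C.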

Chain of Estrogen receptor (Homo sapiens) (P03372 whole entry, looked up): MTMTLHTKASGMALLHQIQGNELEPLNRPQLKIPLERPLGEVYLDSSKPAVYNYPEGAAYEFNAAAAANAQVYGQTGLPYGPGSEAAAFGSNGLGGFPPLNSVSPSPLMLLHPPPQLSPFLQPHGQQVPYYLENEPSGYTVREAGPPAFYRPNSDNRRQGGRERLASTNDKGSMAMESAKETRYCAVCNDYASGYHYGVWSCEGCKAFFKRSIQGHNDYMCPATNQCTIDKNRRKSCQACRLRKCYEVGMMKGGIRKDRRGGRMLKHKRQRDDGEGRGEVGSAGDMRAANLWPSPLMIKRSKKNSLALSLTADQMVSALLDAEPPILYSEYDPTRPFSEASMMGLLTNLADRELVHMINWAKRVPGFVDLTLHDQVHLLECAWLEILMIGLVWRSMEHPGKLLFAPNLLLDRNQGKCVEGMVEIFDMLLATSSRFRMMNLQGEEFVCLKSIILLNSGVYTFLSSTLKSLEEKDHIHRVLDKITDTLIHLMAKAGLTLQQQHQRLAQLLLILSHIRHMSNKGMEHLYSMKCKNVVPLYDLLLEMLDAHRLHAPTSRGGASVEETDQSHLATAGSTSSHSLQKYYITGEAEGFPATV
Chain of Bile acid receptor (Homo sapiens) (Q96RI1 whole entry, looked up): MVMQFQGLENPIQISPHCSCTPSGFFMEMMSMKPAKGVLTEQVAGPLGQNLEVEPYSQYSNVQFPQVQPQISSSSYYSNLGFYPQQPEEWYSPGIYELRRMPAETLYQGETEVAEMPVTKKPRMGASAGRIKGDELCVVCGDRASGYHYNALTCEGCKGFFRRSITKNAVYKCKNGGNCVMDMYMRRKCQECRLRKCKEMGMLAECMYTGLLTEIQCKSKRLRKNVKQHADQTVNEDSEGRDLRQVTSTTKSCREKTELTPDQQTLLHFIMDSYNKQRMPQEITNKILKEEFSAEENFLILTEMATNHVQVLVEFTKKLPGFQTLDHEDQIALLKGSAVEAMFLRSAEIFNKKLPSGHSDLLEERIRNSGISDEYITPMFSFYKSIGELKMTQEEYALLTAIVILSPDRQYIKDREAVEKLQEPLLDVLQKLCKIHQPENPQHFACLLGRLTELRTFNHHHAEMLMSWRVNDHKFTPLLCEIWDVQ
Chain of Thyroid hormone receptor beta (Homo sapiens) (P10828 whole entry, looked up): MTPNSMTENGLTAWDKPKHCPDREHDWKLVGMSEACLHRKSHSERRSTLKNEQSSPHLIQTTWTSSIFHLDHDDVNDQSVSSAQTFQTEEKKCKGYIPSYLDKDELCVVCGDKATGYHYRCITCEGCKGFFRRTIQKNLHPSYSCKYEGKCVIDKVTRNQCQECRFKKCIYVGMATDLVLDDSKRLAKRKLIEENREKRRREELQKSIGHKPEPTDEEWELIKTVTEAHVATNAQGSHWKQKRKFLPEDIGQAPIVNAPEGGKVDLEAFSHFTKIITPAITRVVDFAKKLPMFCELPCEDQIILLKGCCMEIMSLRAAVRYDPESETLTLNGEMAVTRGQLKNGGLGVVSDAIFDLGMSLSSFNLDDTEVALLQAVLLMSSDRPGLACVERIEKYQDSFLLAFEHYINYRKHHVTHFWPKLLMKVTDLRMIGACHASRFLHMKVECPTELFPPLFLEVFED
Chain of Peroxisome proliferator-activated receptor delta (Homo sapiens) (Q03181 whole entry, looked up): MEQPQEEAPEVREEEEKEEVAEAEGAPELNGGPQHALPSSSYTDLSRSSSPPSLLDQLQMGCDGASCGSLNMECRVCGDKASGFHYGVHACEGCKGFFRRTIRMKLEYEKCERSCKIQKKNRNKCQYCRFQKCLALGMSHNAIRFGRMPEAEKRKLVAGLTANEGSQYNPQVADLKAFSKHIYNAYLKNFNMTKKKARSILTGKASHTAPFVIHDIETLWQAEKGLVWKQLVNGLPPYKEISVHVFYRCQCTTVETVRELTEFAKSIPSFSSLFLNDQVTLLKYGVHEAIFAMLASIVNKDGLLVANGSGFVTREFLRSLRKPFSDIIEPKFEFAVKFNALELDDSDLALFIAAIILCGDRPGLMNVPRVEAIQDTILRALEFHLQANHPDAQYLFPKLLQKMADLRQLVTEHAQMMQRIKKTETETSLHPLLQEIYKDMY
Chain of Retinoic acid receptor RXR-alpha (Homo sapiens) (P19793 whole entry, looked up): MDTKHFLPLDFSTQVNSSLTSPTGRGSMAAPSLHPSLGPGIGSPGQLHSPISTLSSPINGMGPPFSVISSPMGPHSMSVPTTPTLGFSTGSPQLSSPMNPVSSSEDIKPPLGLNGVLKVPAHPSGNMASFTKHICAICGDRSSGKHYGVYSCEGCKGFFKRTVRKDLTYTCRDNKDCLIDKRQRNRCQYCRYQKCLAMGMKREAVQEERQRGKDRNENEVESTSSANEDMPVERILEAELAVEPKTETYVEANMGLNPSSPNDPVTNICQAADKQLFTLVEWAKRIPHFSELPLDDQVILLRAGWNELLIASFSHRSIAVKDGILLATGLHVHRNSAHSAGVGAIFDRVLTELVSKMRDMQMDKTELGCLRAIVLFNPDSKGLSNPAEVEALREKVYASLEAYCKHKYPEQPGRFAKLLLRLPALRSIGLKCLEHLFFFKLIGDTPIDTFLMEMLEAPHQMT
Chain of Peroxisome proliferator-activated receptor gamma (Homo sapiens) (P37231 whole entry, looked up): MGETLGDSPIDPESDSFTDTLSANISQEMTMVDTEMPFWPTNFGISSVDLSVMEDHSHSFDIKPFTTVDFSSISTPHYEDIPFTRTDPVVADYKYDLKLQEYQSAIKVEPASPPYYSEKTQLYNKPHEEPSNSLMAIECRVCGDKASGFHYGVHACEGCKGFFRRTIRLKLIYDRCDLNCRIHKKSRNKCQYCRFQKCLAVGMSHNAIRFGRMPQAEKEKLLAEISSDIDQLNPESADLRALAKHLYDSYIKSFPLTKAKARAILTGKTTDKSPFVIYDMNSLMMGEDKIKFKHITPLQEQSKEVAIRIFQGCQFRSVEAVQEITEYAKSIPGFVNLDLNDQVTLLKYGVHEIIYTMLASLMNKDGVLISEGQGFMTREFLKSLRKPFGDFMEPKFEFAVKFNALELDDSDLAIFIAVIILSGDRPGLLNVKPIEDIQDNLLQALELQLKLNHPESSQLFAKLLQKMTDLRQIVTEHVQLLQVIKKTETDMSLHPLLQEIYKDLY

Question: Which results are given for `CCCOC(=O)c1ccccc1C(=O)OCCC`?
Answer: Potency [1]: inactive; Potency [2]: inactive; Potency [3]: inactive; Potency [4]: inactive; Potency [5]: inactive; Potency [6]: inactive; Potency [7]: inactive; Potency [8]: inactive; Potency [9]: inactive; Potency [10]: inactive; Potency [11]: inactive; outcome [12]: inactive; Potency [13]: inactive; Potency [14]: inactive; outcome [15]: inactive; activation [16]: -0.825% (inactive) and -0.41% (inactive); outcome [17]: inactive; max response [18]: 2.17%; outcome [19]: inactive; max response [20]: 8.06% and -8.01%; Potency [21]: inactive; outcome [22]: inactive; max response [23]: 3.93% and -2.34%
